From PubChem BioAssay (NCATS)
Records with an inconclusive call do not appear. Activity calls are given as the source filed them. Calls come from the whole dose curve; as a rule, active = well fitted inhibition curve with a large enough effect; inconclusive = small, poorly fitted or top-dose-only effect; inactive = flat fitted curve, though single readings scatter.

Key:
Assay in all cases: qHTS profiling for inhibitors of Plasmodium falciparum proliferation (AID 504749); note: nearly all actives have a fitted effect of over 60% in size
Settings in all cases: P. falciparum in erythrocytes, SYBR Green DNA, 72 h; series mostly up to 28.7 µM
PAD = tested on: PAD
Procedure, shortened: (§1)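 P. falciparum-infected erythrocytes (0.3% parasitemia, 2.5% hematocrit) incubated with compound 72 h at 37 C, 5% CO2. Parasite DNA detected by SYBR Green after lysis, overnight at room temperature; normalised to 0.29 uM artemisinin and DMSO.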

PC15 = tested on: PC15
Procedure, shortened: as §1

PC26 = tested on: PC26
Procedure, shortened: as §1

PC49 = tested on: PC49
Procedure, shortened: as §1

SC27B = tested on: SC27B
Procedure, shortened: as §1

TAB109 = tested on: TAB109
Procedure, shortened: as §1

TAB113 = tested on: TAB113
Procedure, shortened: as §1

TAB165 = tested on: TAB165
Procedure, shortened: as §1

W2 = tested on: W2
Procedure, shortened: as §1

P94_40 = tested on: P94_40
Procedure, shortened: as §1

Measured: Potency
Potency is the fitted concentration of half-maximal effect.

CCOC(=O)c1cnc2c(cnn2CC)c1NN=C(C)C
not listed: W2 | P94_40
inactive: all other assays above

OC(CCN1CCCCC1)(c1ccccc1)C1CCCCC1 (configuration not stated)
active: W2 6.01 µM
inactive: PAD | PC15 | SC27B | TAB113 | TAB165

Cc1ccc(=O)n(-c2ccccc2)c1
not listed: PAD
inactive: all other assays above

CCCCCCCC/C=C\CCCCCCCC(=O)NCc1ccc(O)c(OC)c1
inactive: PC26
active: SC27B 10 µM | TAB165 8.91 µM

CC(C)COCC(CN(Cc1ccccc1)c1ccccc1)N1CCCC1 (configuration not stated)
inactive: PAD | PC49 | SC27B | TAB109 | TAB113

CN(C)C/C=C(/c1ccc(Br)cc1)c1cccnc1
active: W2 8.49 µM
inactive: PC15 | PC26 | PC49 | SC27B | TAB113

CCCCNc1ccc(C(=O)OCCN(C)C)cc1
not listed: PC15 | PC26 | PC49
inactive: all other assays above

c1cc(CN2CCCCC2)cc(OCCCNc2nc3ccccc3s2)c1
active: P94_40 10 µM | TAB109 2.24 µM | TAB165 3.98 µM | W2 4.78 µM

CN(C)CCN(Cc1cccs1)c1ccccn1
active: P94_40 10 µM | PC49 10 µM | TAB109 4.47 µM | W2 1.9 µM

CCC(=O)c1ccc2c(c1)N(CCCN(C)C)c1ccccc1S2
inactive: PC49 | SC27B
active: W2 3.01 µM

CCCN1C[C@H](CSC)C[C@@H]2c3cccc4[nH]cc(c34)C[C@H]21
inactive: PC15 | PC49
active: SC27B 11.2 µM | TAB109 12.6 µM | TAB165 14.1 µM | W2 5.36 µM

CC1=NS(=O)(=O)c2cc(Cl)ccc2N1
inactive: PAD | PC26 | SC27B | TAB113

Cc1nc2ccccn2c(=O)c1CCN1CCC(C(=O)c2ccc(F)cc2)CC1
active: W2 6.01 µM
inactive: PC26 | SC27B | TAB113

CN(C)CCOC(=O)COc1ccc(Cl)cc1
not listed: PC15 | PC26 | PC49
inactive: all other assays above

Cc1ccc(S(=O)(=O)NC(=O)NN2CCCCCC2)cc1
not listed: P94_40
inactive: all other assays above

CC(C)[N+](C)(CCOC(=O)C1c2ccccc2Oc2ccccc21)C(C)C
inactive: PC15 | PC26 | PC49

CC(C)(C)c1ccc(C(=O)CCCN2CCC(OC(c3ccccc3)c3ccccc3)CC2)cc1
active: P94_40 7.94 µM | TAB165 7.94 µM | W2 4.78 µM
inactive: PC49

CCCCNc1c(C(=O)OCC)c(C)nc2c1cnn2CC
not listed: TAB165 | W2 | P94_40
inactive: all other assays above

Fc1ccc(C(c2ccc(F)cc2)N2CCN(C/C=C/c3ccccc3)CC2)cc1
active: TAB165 11.2 µM

COc1ccc(CCN(C)CCCC(C#N)(c2cc(OC)c(OC)c(OC)c2)C(C)C)cc1OC (configuration not stated)
inactive: PC15 | PC49
active: W2 2.39 µM

NC(=O)N1c2ccccc2C=Cc2ccccc21
not listed: P94_40
inactive: all other assays above

O=C(CCCN1CCC(O)(c2cccc(C(F)(F)F)c2)CC1)c1ccc(F)cc1
active: P94_40 8.91 µM | PAD 10 µM | PC49 7.94 µM | SC27B 11.2 µM | TAB109 8.91 µM | TAB113 12.6 µM | TAB165 7.94 µM | W2 2.69 µM

COCCCC/C(=N\OCCN)c1ccc(C(F)(F)F)cc1
active: TAB165 7.94 µM
inactive: PC49

NC(N)=N/N=C/c1c(Cl)cccc1Cl
inactive: PC49 | SC27B
active: W2 12 µM

NC(N)=NC(=O)Cc1c(Cl)cccc1Cl
active: PC26 7.57 µM | W2 6.75 µM
inactive: TAB113

COCCOC(=O)C1=C(C)NC(C)=C(C(=O)OC(C)C)C1c1cccc([N+](=O)[O-])c1 (configuration not stated)
inactive: PC49
active: PC26 12 µM | TAB165 10 µM

CCc1cccc(N(C)C(N)=Nc2cccc3ccccc23)c1
active: PAD 4.47 µM | PC15 5.01 µM | PC26 4.26 µM | W2 0.757 µM

CN(C)CCCN1c2ccccc2Sc2ccccc21
active: PC15 2 µM | W2 0.572 µM
